Source: PubChem BioAssay
Hits are enriched below; roughly 13% of the tested compounds scored in any of these assays.
HSD17B inh = HSD17B dehydrogenase inhibition. Q99714. recombinant HSD17B10, NADH fluorescence kinetic. Potency, µM (series often up to 57.1 µM), without a hit: at the highest dose activity change, negative = inhibition, usual class: inhibitors. 75,000 compounds, 7.6% hits. AID 893;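 note: the protocol describes HADH2 (HSD17B10) and not the HSD17B4 of the title; potency is the fitted concentration of half-maximal effect; % is set by controls: 0 for no effect and ±100 for the full control effect; nearly all actives have a fitted effect of over 70% in size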
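Enzyme plus compound, 15 min room temperature; substrate mix added (NAD+ 1 mM, beta-hydroxybutyryl-CoA 90 uM final); plates read kinetically for NADH fluorescence. HADH2 was His-tagged, E. coli-derived, 20 nM.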
A350 fluor = compounds fluorescent in Alexa 350 spectral region; Compound autofluorescence, 340/450 nm, Alexa 350 dye-equivalents; active compounds read high; max dye-equivalent concentration, M; 59,000 compounds, 11% hits; AID 590; in the data active = max dye-equivalent concentration above about 10 nM; inconclusive = mostly about 1.1 nM to 9.6 nM
AID923 = qHTS Assay for Allosteric/Competitive Inhibitors of Caspase-1: Spectroscopic Profiling in AFC Spectral Region. compound fluorescence, AFC spectral region (405/520 nm). Potency, µM (top dose mostly 57.5 µM), for inactives: top-dose fluorescence increase, usual class: activators. 75,000 compounds, 1.1% hits. AID 923, 2007; note: potency is the fitted concentration of half-maximal effect; 0% is about no effect
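Baseline compound fluorescence (AFC region, 405 nm ex/520 nm em) taken from the intercept of kinetic reads with 50 nM caspase-1 and 5 uM Ac-WEHD-AFC; normalized to an on-plate AFC standard curve; compounds titrated up to 57 uM.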
GBA activity = human lysosomal glucosylceramidase modulation; P04062; purified enzyme, resorufin glucoside fluorescence (screen aimed at inhibitors), 20 min; Potency, µM; 48,000 compounds, 1.1% hits; AID 360; in the data active = potency below about 15 µM; inconclusive = mostly about 16 µM to 33 µM;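 note: potency is the fitted concentration of half-maximal effect; the screen sought inhibitors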
Target sequence (P04062 whole entry, looked up): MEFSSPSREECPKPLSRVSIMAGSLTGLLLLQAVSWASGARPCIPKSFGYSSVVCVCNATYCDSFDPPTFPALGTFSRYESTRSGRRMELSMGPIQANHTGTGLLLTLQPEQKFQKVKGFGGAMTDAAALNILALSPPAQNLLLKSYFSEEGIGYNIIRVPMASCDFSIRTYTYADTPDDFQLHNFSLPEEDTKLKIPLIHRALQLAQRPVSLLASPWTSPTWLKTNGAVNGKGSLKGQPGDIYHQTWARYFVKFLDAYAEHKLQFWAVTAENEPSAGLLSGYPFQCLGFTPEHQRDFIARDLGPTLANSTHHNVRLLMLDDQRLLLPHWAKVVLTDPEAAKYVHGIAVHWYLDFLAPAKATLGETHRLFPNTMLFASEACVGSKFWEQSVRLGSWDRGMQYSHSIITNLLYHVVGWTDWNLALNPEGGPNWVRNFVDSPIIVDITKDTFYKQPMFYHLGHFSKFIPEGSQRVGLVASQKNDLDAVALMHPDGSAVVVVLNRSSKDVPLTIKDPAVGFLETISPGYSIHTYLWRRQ
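Wild-type enzyme at 0.2 nM final in 50mM citric acid/KH2PO4, 10mM sodium taurocholate, 0.01% tween-20, pH 5.9, with resorufin beta-D-glucopyranoside at 30 uM final. Compounds titrated, 20 min at RT, red fluorescence read; AC50 from titration.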
4MU fluor = 4-MU region autofluorescence | compound autofluorescence, 340/450 nm, 4-MU equivalents; active compounds read high | max dye-equivalent concentration, M | AID 589 | 59,000 compounds, 11% hits; in the data active = max dye-equivalent concentration above about 10 nM; inconclusive = mostly about 1.1 nM to 9.6 nM
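Compounds in 100 mM Tris, pH 8.0, incubated 15 min at room temperature, then fluorescence read at 340 nm excitation/450 nm emission. Signal converted to 4-MU dye-equivalent concentration using an on-plate six-point 4-MU standard curve.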
HADH2 inh = blocks human hydroxyacyl-CoA dehydrogenase type II | Q99714 | recombinant HADH2, NADH fluorescence, beta-hydroxybutyryl-CoA | Potency, µM (titrated, usually from 57.1 µM), for inactives: at the top dose activity change, negative = inhibition, hits mostly inhibitors | 73,000 compounds, 3.4% hits | AID 886; note: potency is the fitted concentration of half-maximal effect; % is set by controls: 0 for no effect and ±100 for the full control effect; nearly all actives have a fitted effect of over 60% in size
Target sequence (Q99714 whole entry, looked up, one chain of several): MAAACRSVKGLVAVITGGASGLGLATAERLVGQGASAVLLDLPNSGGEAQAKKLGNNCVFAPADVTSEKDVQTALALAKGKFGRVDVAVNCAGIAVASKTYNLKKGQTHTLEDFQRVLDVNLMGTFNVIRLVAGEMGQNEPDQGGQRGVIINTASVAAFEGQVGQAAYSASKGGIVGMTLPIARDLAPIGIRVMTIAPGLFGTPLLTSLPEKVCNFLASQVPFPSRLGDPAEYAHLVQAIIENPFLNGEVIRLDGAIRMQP
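20 nM HADH2 + cpd, 15 min RT; add 1 mM NAD+/90 uM beta-hydroxybutyryl-CoA; kinetic fluorescence 360/450 nm, 4 min. Tris-HCl pH 9.0, 0.01% Tween-20.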
* hit, by the source's call; i = inactive; ? = inconclusive; nt = no result given; ! = repeats disagree; [ ] = another dose, or the depositor's remark. Unless noted, calls come from the whole dose curve; as a rule, active = well fitted curve in the direction sought with a large enough effect; inconclusive = small, poorly fitted or top-dose-only effect, or another doubt; inactive = no such curve, though single readings can be large; an effect the other way counts as inactive or inconclusive.

SMILES	HSD17B inh	A350 fluor	AID923	GBA activity	4MU fluor	HADH2 inh
COc1cc2c(cc1OC)-c1c(OC)c(OC)c(C=O)c3c1[C@H](C2)N(C)CC3	?	nt	15.5%	nt	nt	nt
COc1ccc2c(c1O)-c1cccc3c1[C@H](C2)N(C)CC3	25.1µM*	1.14e-08M*	-1.2%	nt	1.19e-08M*	20µM*
O=C(NCP(=O)(O)O)c1cccnc1	10.6%[11.4 µM]	i	-1.1%[11.5 µM]	nt	i	-8.7%[11.4 µM]
Cc1ccc(-n2c(O)c(C=NC3CCCCC3N)c(=O)[nH]c2=O)cc1C (stereo unspecified)	25.1µM*	9.57e-08M*	-0.4%	>76.9	9.23e-08M*	31.6µM*
Cc1c([C@@H](C)[C@H]2NC[C@H](C)C[C@@H]2O)ccc2c1C[C@@H]1[C@H]2CC=C2C[C@@H](O)CC[C@@]21C	7.8%[11.4 µM]	i	-2.1%[11.5 µM]	nt	i	-4.2%[11.4 µM]
Cc1cc(C)c(C(=O)CN2CCOCC2)c(C)c1	6.1%	i	0.0%	>76.9	i	-0.9%
NC(N)=NCCN=C(N)N	-3.0%[11.4 µM]	i	-0.1%[11.5 µM]	nt	i	-0.5%[11.4 µM]
CSc1ccc2c(c1)c(CCN)c(C)n2Cc1ccccc1Cl	1.8%[11.4 µM]	1.08e-08M*	-0.5%[11.5 µM]	nt	1.05e-08M*	24.1%[11.4 µM]
Cc1ccc2nc3c(cc2c1)CC1(C(=O)N(C)C(=O)N(C)C1=O)C1CCCCN31 (stereo unspecified)	4.0%	5.03e-08M*	-2.4%	>76.9	4.88e-08M*	11.7%
Oc1ccccc1-c1ccccc1	31.6µM*	nt	-0.8%	nt	nt	-12.6%
CCCOC(=O)[C@@H]1[C@@H](C(=O)O)[C@H]2CC[C@@H]1O2	4.2%[11.4 µM]	i	1.3%[11.5 µM]	nt	i	9.8%[11.4 µM]
CCC(=NCCCN(CC)CC)c1c(O)n(C2CCCCC2)c(=O)[nH]c1=O	-9.8%	9.04e-08M*	-2.3%	?	7.38e-08M*	15.7%
C[C@@H](CO)NC(=O)[C@H]1C=C2c3cccc4[nH]cc(c34)C[C@H]2N(C)C1	nt	?	nt	nt	?	39.8µM*
CCCN1CCc2cccc3c2[C@@H]1Cc1ccc(O)c(O)c1-3	20µM*	1.68e-08M*	-4.2%	nt	1.93e-08M*	0.501µM*
CC(=NCCO)c1c(O)n(C)c(=O)n(C)c1=O	nt	1.17e-08M*	nt	nt	?	nt
CCCCn1c(O)c(C=NC2CCCCC2N)c(=O)[nH]c1=O (stereo unspecified)	-0.9%	i	-1.5%	>76.9	i	1.2%
C[C@@H]1O[C@@H](O[C@H]2C[C@@H](O)[C@]3(CO)[C@@H]4[C@@H](O)C[C@]5(C)[C@H](C6=CC(=O)OC6)CC[C@@]5(O)[C@H]4CC[C@@]3(O)C2)[C@H](O)[C@H](O)[C@@H]1O	-0.9%	i	-4.3%	nt	i	-1.5%
COc1cc2c(cc1O)CC1c3c(cc(O)c(OC)c3-2)CCN1C (stereo unspecified)	31.6µM*	nt	-0.7%	nt	nt	nt
N#CC1=C(N)Oc2n[nH]c(-c3cccs3)c2C1c1ccco1 (stereo unspecified)	12.6µM*	2.2e-08M*	-3.2%	>76.9	1.74e-08M*	?
CC(=NCCC1=CCCCC1)c1c(O)n(C)c(=O)n(C)c1=O	-4.6%	i	-0.3%	>76.9	i	0.2%
COc1cccc2c1C(=O)c1c(O)c3c(c(O)c1C2=O)C[C@](O)(/C(C)=N\O)C[C@@H]3O[C@H]1C[C@H](N)[C@@H](O)[C@H](C)O1	4.3%[11.4 µM]	i	-1.4%[11.5 µM]	nt	i	8.7%[11.4 µM]
CN(CCc1ccc(Cl)c(Cl)c1)[C@H]1CCCC[C@H]1N1CCCC1	-4.8%	nt	-0.7%	nt	nt	-0.5%
CC[C@H](CO)NC(=O)[C@H]1C=C2c3cccc4[nH]cc(c34)C[C@@H]2N(C)C1	12.6µM*	4.71e-08M*	3.1%[25.7 µM]	nt	5.24e-08M*	15.8µM*
COc1cc2c(cc1O)C[C@H]1c3c(cc(OC)c(O)c3-2)CCN1C	31.6µM*	i	12.8%	nt	i	31.6µM*
O=C1c2ccccc2C(=O)N1SC1CCCCC1	?	i	0.8%	>76.9	i	2µM*
SMILES	HSD17B inh	A350 fluor	AID923	GBA activity	4MU fluor	HADH2 inh
CN(C)Cc1c[nH]c2ccccc12	31.6µM*!	?	-1.2%	nt	?	?
C=C(C)CCl	?	nt	1.0%	nt	nt	0.0%
CN(C)C1C(=O)C(C(N)=O)=C(O)[C@@]2(O)C(=O)C3=C(O)c4c(O)ccc(Cl)c4[C@](C)(O)C3CC12 (stereo partly specified)	i	nt	5.9%	nt	nt	nt
COc1ccc2c(c1O)-c1c(OC)c(OC)cc3c1[C@@H](C2)N(C)CC3	-18.4%	i	1.9%	nt	i	-18.4%
NCCP(=O)(O)O	0.8%[11.4 µM]	i	1.3%[11.5 µM]	nt	i	11.4%[11.4 µM]
CN(C)[C@@H]1C(=O)C(C(N)=O)=C(O)[C@]2(O)C(=O)C3=C(O)c4c(O)ccc(Cl)c4[C@](C)(O)[C@H]3C[C@@H]12	250.1%[25.6 µM]	3.5e-08M*	1.6%[25.7 µM]	nt	3.59e-08M*	-5.1%[25.6 µM]
CC(=O)OC1=CC2=CC[C@H]3[C@H]4CCC(=O)[C@@]4(C)CC(=O)[C@]3(S)[C@]2(C)CC1	-6.6%[11.4 µM]	i	-0.2%[11.5 µM]	nt	i	?
CN1C[C@H](CNC(=O)OCc2ccccc2)C[C@H]2c3cccc4c3c(cn4C)C[C@@H]21	-4.8%	i	1.3%	nt	i	3.9%
COc1cc2c(cc1OC)[C@]13CC[N@+]4(C)CC5=CCO[C@H]6CC(=O)N2[C@@H]1[C@@H]6[C@@H]5C[C@]34O	5.9%[11.4 µM]	i	0.1%[11.5 µM]	nt	i	2.7%[11.4 µM]
CO[C@@H](C)[C@](O)(C(=O)OC1=CCN2CC[C@H](O)[C@H]12)C(C)C	nt	i	nt	nt	i	10.0%
CC[C@@H](CO)NC(=O)[C@H]1C=C2c3cccc4[nH]cc(c34)C[C@H]2N(C)C1	31.6µM*	nt	13.1%	nt	nt	31.6µM*
COc1ccc2c(c1O)-c1c(OC)c(OC)cc3c1[C@H](C2)N(C)CC3	?	i	-1.5%	nt	i	2.1%
CCN1C[C@@]2(COC(=O)c3ccccc3N3C(=O)C[C@H](C)C3=O)CC[C@H](OC)[C@@]34[C@@H]5CC6[C@@H](OC)C[C@@](O)([C@H]5[C@H]6OC)C(O)([C@@H]13)[C@@H](OC)[C@H]24	nt	i	nt	nt	i	6.5%
O=C(CN1CCOCC1)c1ccc2cc[nH]c2c1	25.1µM*	nt	6.3%	nt	nt	25.1µM*
O=C1CCc2c(ccc3ccccc23)O1	25.1µM*	nt	3.0%	nt	nt	39.8µM*
CC[C@@H](CO)NC(=O)[C@@H]1C=C2c3cccc4c3c(cn4C)C[C@H]2N(C)C1	nt	1.28e-07M*	nt	nt	1.13e-07M*	nt
Cc1ccc2nc3c(cc2c1)CC1(C(=O)N(C)C(=O)N(C)C1=O)C1COCCN31 (stereo unspecified)	?	2.75e-08M*	0.8%	>76.9	2.68e-08M*	5.0%
COc1cc2c(cc1OC)-c1c(OC)c(OC)c(CO)c3c1C(C2)N(C)CC3 (stereo unspecified)	31.6µM*	nt	3.2%	nt	nt	nt
